Assay outcomes as filed in PubChem.
Hits are enriched below; roughly 9.5% of the tested compounds scored in any of these assays.
NS1 inh = blocks influenza NS1 protein function; AID 2326; Potency, µM (highest dose often 46.1 µM), for the others: at the top dose activity, positive = more growth; hit rate 0.4% among 270,000; calls by dose curve; further: actives are rising curves; nearly all actives have a fitted effect of over 50% in size
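S. cerevisiae expressing influenza A NS1, grown in glucose, washed, then diluted 1:100 into pH 6.0 -URA galactose medium with 23 nl compound. Growth recovery read as OD600; NS1-free strain serves as control.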
Pf growth 96h = inhibits malaria parasite growth, 96 h | P. falciparum luciferase reporter growth, 96 h | hit rate 6.9% among 320,000 | Potency, µM (series often up to 28.7 µM), for inactives: top-dose activity change, negative = inhibition, usual class: inhibitors | AID 504834; further: on the % scale 0 is the no-effect control and ±100 the full control effect
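P. falciparum expressing integrated firefly luciferase, in erythrocytes at 2% hematocrit, 0.05% parasitemia, incubated with compounds 96 h at 37 C, 5% CO2. Growth inhibition read as loss of luminescence; two-generation exposure targets delayed-death apicoplast inhibitors.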
SARS PLpro yeast = SARS-CoV PLP inhibition in yeast. S. cerevisiae expressing SARS-CoV PLpro, growth rescue. Potency, µM (series often up to 32.9 µM), inactives show top-dose activity, positive = growth rescue, most hits filed as activators. hit rate 0.19% among 330,000; calls by dose curve; further: 0% is about no effect; nearly all actives have a fitted effect of over 55% in size
RE007 growth inh = less growth of the S. pombe RE007 Vpr strain | Potency, µM (top dose mostly 92.2 µM), inactives show top-dose activity change, negative = less growth, usual class: inhibitors | AID 651644 | S. pombe RE007 Vpr strain, BacTiter-Glo ATP luminescence, 24 h | hit rate 0.21% among 360,000; active means well fitted falling curve with a large enough effect; inconclusive means small, poorly fitted or top-dose-only effect; inactive means no such curve, though single readings can be large or run the other way; further: on the % scale 0 is the no-effect control and ±100 the full control effect; nearly all actives have a fitted effect of over 50% in size
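Fission yeast RE007 carrying one integrated HIV-1 vpr copy, seeded at OD 0.01 in PMG+AL medium with 23 nL pinned compound. Grown 24 h at 30 degrees; viability read by BacTiter-Glo luminescence after 5 min.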
Pf growth 48h = inhibits P. falciparum growth in the first generation, 48 h; P. falciparum luciferase growth in erythrocytes, 48 h; Potency, µM (series often up to 28.7 µM), for inactives: at the top dose activity change, negative = inhibition, most hits filed as inhibitors; hit rate 5.9% among 310,000; further: on the % scale 0 is the no-effect control and ±100 the full control effect
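In quantitative HTS format, infected erythrocytes bearing luciferase-reporter parasites were treated for a single generation at 37 C. Luminescence after adding detection reagent served as the growth measure.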
The depositor's hits bear a star; ? = inconclusive; nt = no result shown; [ ] = another dose, or the depositor's remark. Unless noted, the call rests on the fitted dose curve; in most records, active means well fitted inhibition curve with a large enough effect; inconclusive means small, poorly fitted or top-dose-only effect, or another doubt; inactive means no such curve, though single readings can be large or run the other way. Potency means the concentration at half of the fitted maximal effect.

SMILES	NS1 inh	Pf growth 96h	SARS PLpro yeast	RE007 growth inh	Pf growth 48h
c1ccc2c(c1)CN1CCCC1=N2	2%	-20%	-5%	-11%	5%
COc1ccc(CCNC(=O)Cn2ccc3c(OC)cccc3c2=O)cc1OC	-3%	4%	0%	7%	-14%
COc1ccc(CCn2c(C)cc(C(=O)CSc3nnc(N)s3)c2C)cc1	?	9.3µM*	1%	6%	?
COc1ccc(CC(=O)N/N=C(/C)CC(=O)N(C)c2ccccc2)cc1	2%	56%	-4%	-19%	13%
Clc1ccc(COC(Cn2ccnc2)c2ccc(Cl)cc2Cl)cc1 (configuration not stated)	-43%	1.9µM*	-57%	?	2.1µM*
CCCn1c(=N)n(CC(=O)C(C)(C)C)c2ccccc21	-16%	?	1%	-4%	?
CC(=O)Nc1ccc(S(=O)(=O)NC2CC(=O)N(c3ccc(C)cc3)C2)cc1 (configuration not stated)	nt	2%	-1%	-11%	8%
C=CCNC(=S)NNC(=O)COc1ccc(Br)cc1	-13%	5.9µM*	?	3%	2%
CCOC(=O)N1CCC(N2C(=O)c3ccccc3C2Nc2ccc(C)cc2)CC1 (configuration not stated)	-76%	9.3µM*	-1%	-6%	nt
COC(=O)C1=C(c2ccccc2OCc2ccccc2)C[C@@H]2CC[C@H]1N2C(=O)NCc1ccc(C(C)(C)C)cc1	nt	?	2%	11%	6.6µM*
O=C(Nc1cc(Br)c(O)c(Br)c1)c1cccc(NC(=O)c2ccco2)c1	21%	7.4µM*	3%	-12%	?
CCc1nc2ccc(C(=O)NCCCN3CCN(c4ccccc4F)CC3)cc2nc1CC	0%	?	0%	-15%	?
CCCCCCCCCCOC(=O)Cn1c(COc2ccccc2OC)[n+](C)c2ccccc21	-100%	?	-13%	9%	1.7µM*
CNC(=O)COc1coc(CN2CCN(c3cccc(Cl)c3)CC2)cc1=O	-2%	8%	2%	7%	-11%
CN(C)CCNc1nc2sc3c(c2c(=O)n1-c1ccc(F)cc1)CCCCC3	-3%	?	0%	3%	10µM*
Cc1cc(C)c(NC(=S)N(CCCN2CCN(C)CC2)Cc2cccs2)c(C)c1	nt	10µM*	-2%	-1%	-30%
C=CCc1cc2c(oc(=O)c3ccccc32)c(C)c1O	-3%	15µM*	-2%	0%	-13%
Cc1c(NC(=O)C(C)OC(=O)COc2ccc(C#N)cc2)c(=O)n(-c2ccccc2)n1C (configuration not stated)	nt	20%	-2%	-10%	11%
NC1=NC2(CCCCC2)N=C(Nc2ccc(Br)cc2)N1	-8%	?	-8%	9%	1µM*
CCOC(=O)c1c(CN2CCOCC2)n(-c2ccccc2)c2cc(Br)c(O)cc12	-57%	1.9µM*	-10%	-15%[3.69 µM]	1.7µM*
Cc1ccc(OCc2cc(C(=O)NCC3COCCO3)no2)cc1C (configuration not stated)	0%	10µM*	-4%	-1%	-6%
O=C(O)c1ccc(C(=O)c2cc([N+](=O)[O-])cc([N+](=O)[O-])c2)cc1	nt	nt	nt	-3%	nt
CC(C)c1ccccc1OCCCCCNCCO	?	4.1µM*	2%	3%	4.1µM*
O=C(Cc1ccc(-n2c(=O)c3ccccc3n(Cc3ccccc3F)c2=O)cc1)NCC1CCCO1 (configuration not stated)	?	4.7µM*	7%	15%	-15%
COc1ccc(/C=C(\C#N)C(=O)C(C)(C)n2cncn2)cc1	-1%	3.7µM*	1%	1%	29%
SMILES	NS1 inh	Pf growth 96h	SARS PLpro yeast	RE007 growth inh	Pf growth 48h
O=C(c1ccc(Cl)cc1)N1CCN(c2ccnc3cc(Cl)ccc23)CC1	-37%	15%	-3%	-16%	13µM*
Cc1ccccc1CN1CCN(S(C)(=O)=O)CC1	-2%	-1%	19%	?	1%
O=C(NCC1CCN(Cc2cccc(Cl)c2)CC1)Nc1ccc(Cl)cc1	3%	6%	1%	-8%	12%[0.00184 µM]
Cc1ccccc1C(=O)NC1CCN(Cc2nnnn2C2CCCC2)CC1	1%	6.6µM*	15%	16%	-9%
c1cc2n(c1)-c1c(ccc3c1OCO3)CNC2c1ccc2c(c1)OCO2 (configuration not stated)	-9%	-22%	-4%	-11%	?
CSc1ccccc1C(=O)C1CCCN(Cc2ccncc2)C1 (configuration not stated)	-1%	1.2µM*	1%	6%	?
Cc1ccccc1S(=O)(=O)NC(=O)C1(C)CCN1C(=O)CCc1cccs1 (configuration not stated)	nt	nt	nt	5%	nt
Cn1nc(-c2ccc(C(=O)Nc3ccc(F)cc3)cc2)c2ccccc2c1=O	nt	8%	-1%	14%	?
CCOC(=O)C(Sc1ncnc2c1sc1nc(N3CCOCC3)c3c(c12)CCCC3)c1ccccc1 (configuration not stated)	13%	?	3%	nt	1.7µM*
COc1cc(OC)cc(C(=O)NC(C(=O)Nc2ccc3nc(C)sc3c2)C(C)C)c1 (configuration not stated)	nt	6.6µM*	10%	0%	3.3µM*
COc1ccccc1C(CNC(=O)c1cccc(NS(=O)(=O)c2ccc(C)c(F)c2)c1)N(C)C (configuration not stated)	nt	9.3µM*	-1%	-23%	?
O=C1COc2ccc(S(=O)(=O)CCC(=O)N3CCN(c4cccc(Cl)c4)CC3)cc2N1	9%	32%	-7%	0%	-14%
CCCCNC(=S)N(C)/N=C/c1c(F)cccc1F	-3%	-2%	-3%	-12%	-6%
Cc1cc(OCCN2CC2)c2ccccc2n1	6%	10µM*	-1%	nt	13µM*
COc1cccc(N2CC(NS(=O)(=O)c3cccnc3)CC2=O)c1 (configuration not stated)	nt	11%	2%	6%	15%
Cn1c(SCC(=O)Nc2ccc3c(c2)OCCO3)nnc1-c1ccncc1	5%	-2%	2%	10%	6%
COc1ccc(N(C(=O)CNC(=O)c2cccs2)C(C(=O)NC2CCCC2)c2ccncc2)cc1 (configuration not stated)	-14%	13µM*	6%	6%	-5%
